Hits are enriched below; roughly 3.6% of the tested compounds scored in any of these assays.
Pf apPOL inh – Pf-apPOL inhibitors, biochemical, fluorescence; Plasmodium falciparum apicoplast DNA polymerase (apPOL); Recombinant Pf-apPOL, molecular beacon fluorescence, 1.5 h; inhibition, % at 10 µM; 210,000 compounds, 0.25% hits; AID 1794808, 2022
mHTT-CaM PPI inh – mutant huntingtin-calmodulin interaction inhibitors – biochemical, AlphaScreen, primary screen; 190,000 compounds, 3.6% hits; inhibition, % at 15 µM; AlphaScreen His-mHTT/GST-CaM binding, luminescence; AID 1671202, 2021
Large screens that a line does not name were inactive. No stated cut-off is given here; in the data, active means inhibition above about 50%; inactive means the rest.

c1ccc2c(c1)CCc1c-2[nH]c2ccccc12	mHTT-CaM PPI inh 63
CC12CN3CC(C)(CN(C1)C3c1ccncc1)C2=O (configuration not stated)	none
O=c1[nH]c(=S)[nH]c(O)c1C=C1C=CC=N1	Pf apPOL inh 89.0 (no result: mHTT-CaM PPI inh)
CCN1CCN(c2ccc([N+](=O)[O-])cn2)CC1	none
CCOc1ccccc1NC(=O)c1cn(C)c2ncccc12	none
CN(C)C(=O)Oc1ccc2c(=O)c(-c3ccc4c(c3)OCCO4)coc2c1	none
CC1CN(c2ccc(C(F)(F)F)cc2[N+](=O)[O-])CC(C)N1 (configuration not stated)	none
CC(c1c(O)c2ccccc2oc1=O)c1c(O)c2ccccc2oc1=O	none
Cc1nnc2n1-c1sccc1C(c1ccccc1)=NC2	none (no result: mHTT-CaM PPI inh)
O=[N+]([O-])c1ccc(CNCCc2ccc(Cl)cc2)cc1	none
Fc1nc(N2CCNCC2)c(F)c(Sc2ccc(Cl)cc2)c1F	mHTT-CaM PPI inh 96 (no result: Pf apPOL inh)
CN(C)c1ccc(CN2CC=C(c3ccc(F)cc3)CC2)cc1	mHTT-CaM PPI inh 52
CC1N=C(c2ccccc2)c2ccccc2N(CC(=O)Nc2cccc(Cl)c2)C1=O (configuration not stated)	none
COCCN1CCC(N2CCCN(C(=O)COc3cccc(C)c3)CC2)C1=O (configuration not stated)	none
CN(C)C(CN)c1cn(C)c2ccccc12 (configuration not stated)	mHTT-CaM PPI inh 69
COc1ccc(Cl)cc1NC(=O)C1c2cc(OC)c(OC)cc2C(=O)N2CCCCC12 (configuration not stated)	mHTT-CaM PPI inh 79
c1ccc(Oc2ccc3[nH]cc(CCN4CC4)c3c2)cc1	mHTT-CaM PPI inh 72 (no result: Pf apPOL inh)
CN(C)C(=O)ON=C(N)c1ccc(OCc2ccccc2F)cc1	none (no result: mHTT-CaM PPI inh)
CC(C)Sc1ccc(CC(=O)N2CCN(CCn3cccn3)CC2)cc1	none
O=C(Cc1ccsc1)N1CCCN(C2CCN(Cc3ccc(F)cc3)C2=O)CC1 (configuration not stated)	none
COc1ccc(N2CCN(Cc3ccc(Cl)c(Cl)c3)CC2)cc1	mHTT-CaM PPI inh 65
O=C(O)C1Nc2c(F)cccc2C2C(Cl)C(Sc3ccccc3[N+](=O)[O-])CC12 (configuration not stated)	mHTT-CaM PPI inh 68
N#CC1=C(N)C(C#N)(C#N)C(c2ccccc2C(F)(F)F)C2CSCC=C12 (configuration not stated)	mHTT-CaM PPI inh 55
COc1cccc(-n2c(/C=C/c3ccc(O)c(O)c3)nc3ccccc3c2=O)c1	mHTT-CaM PPI inh 70
O=C(NCCCNc1ccc([N+](=O)[O-])c2cccnc12)c1cc(F)c(F)cc1Cl	none
O=c1oc2ccccc2c(O)c1C(c1ccccc1[N+](=O)[O-])c1c(O)c2ccccc2oc1=O	none
COc1ccc(NC(=S)NNC(=O)C2(O)CN3CCC2CC3)cc1 (configuration not stated)	none (no result: mHTT-CaM PPI inh)
N#CC1=C(N)Oc2c(c(=O)oc3ccccc23)C1c1ccc([N+](=O)[O-])cc1 (configuration not stated)	none (no result: mHTT-CaM PPI inh)
Cc1nc(C(=O)Nc2ccc3c(c2)OCO3)c(C)n1C1CCN(C)CC1	mHTT-CaM PPI inh 71
CCN1CCN(Cc2cc(Br)c(OC)cc2OC)CC1	none
COc1ccc(Cl)cc1NC(=O)C1c2ccccc2C(=O)N2CCCCC12 (configuration not stated)	none
Cc1ccccc1-n1c(/C=C2\C(=O)Nc3ccc(Br)cc32)nc2ccccc2c1=O	none
CC(C)C/C(=N\O)c1cn(C)c2ccccc12	none (no result: Pf apPOL inh)
Cc1nc(C(=O)Nc2ccc3c(c2)OCCO3)c(C)n1C1CCN(C)CC1	none
NCCc1c[nH]c2ccccc12	none (no result: mHTT-CaM PPI inh)
CCN1C(=O)NC(=O)/C(=C/c2cn(CC(=O)N3CCCCC3)c3ccccc23)C1=O	none
Brc1ccc(C2NCCc3[nH]cnc32)cc1 (configuration not stated)	none
N#CC(C#N)=NNc1cc(Cl)cc(Cl)c1	none (no result: mHTT-CaM PPI inh)
C=CCOc1ccc(CC2C(=O)N(C)C(=O)N(C)C2=O)cc1	mHTT-CaM PPI inh 100
O=c1cccc2n1CC1CC2CN(Cc2ccc([N+](=O)[O-])cc2)C1 (configuration not stated)	none
COc1ccc(-n2c(/C=C/c3ccc(O)c(OC)c3)nc3ccccc3c2=O)cc1	none
CC1=Nc2ccccc2C1=Cc1c(O)[nH]c(=O)[nH]c1=O	mHTT-CaM PPI inh 54
CCN(CC)C(=O)Cn1cc(/C=C2\C(=O)NC(=O)N(c3ccccc3F)C2=O)c2ccccc21	mHTT-CaM PPI inh 62.0
O=c1ccsn1-c1cccc(Cl)c1F	Pf apPOL inh 93.1 (no result: mHTT-CaM PPI inh)
CCOc1ccccc1C=C1Oc2cc(OC(=O)N(C)C)ccc2C1=O	none
Cc1cccc(CN2CCN(Cc3ccc4c(c3)OCO4)CC2)c1	none
CCOc1cc(/C=C/[N+](=O)[O-])cc(Br)c1O	mHTT-CaM PPI inh 78.2
COc1ccc(CC(C)NCc2ccc3c(c2)OCO3)cc1 (configuration not stated)	none
COc1ccc(N2CCN(Cc3ccc(Cl)cc3)CC2)cc1	none
O=C(CN1CCOCC1)Nc1ccc(Br)cc1C(=O)c1ccccc1	none
NC(N)=NN[C@H]1O[C@H](CO)[C@@H](O)[C@@H](O)[C@H]1O	none (no result: mHTT-CaM PPI inh)
COc1ccc2c(c1)C1(CCN(C(=O)c3cccc(C)c3)C1)C(=O)N2 (configuration not stated)	none
